In PubChem BioAssay:
Unmarked numbers belong to inactive results. Active and inactive are the calls of the source. Cut-off read from the data, not from the text of the source, unless noted: active = inhibition above about 33%; inactive = the rest.

Key:
[1] = StAR promoter reporter inhibitors, counter-screen for LRH-1 inverse agonist project, cell-based, luminescence, high throughput (AID 651611; in the data active = inhibition above about 28%); details: StAR promoter luciferase reporter counterscreen, at 3.6 µM, stronger effect = higher value
[2] = molecular target: Nuclear receptor subfamily 5 group A member 2 (Homo sapiens) (UniProt O00482); assay: LRH-1 (NR5A2) inverse agonists, retest, confirmation, cell-based, luminescence (AID 651613; in the data active = inhibition above about 42%;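 note: HEK293T cells co-transfected with LRH-1 and StAR promoter luciferase reporter; 0% = vehicle wells and 100% = parental cells lacking receptor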); details: cell-based LRH-1 luciferase reporter, inverse agonism; at 3.6 µM; stronger effect = higher value
[3] = molecular target: Steroidogenic factor 1 (Homo sapiens) (UniProt Q13285); assay: SF1 (NR5A1) inverse agonists, counter-screen for LRH-1 inverse agonist project, cell-based, luminescence, high throughput (AID 651614; in the data active = inhibition above about 44%;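 note: cells cotransfected with StAR promoter reporter and SF1 expression vector; 0% = vehicle on cells with receptor and 100% = vehicle on cells lacking receptor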); details: cell-based SF1 luciferase reporter, at 3.6 µM, stronger effect = higher value
[4] = VP16 transactivation reporter inhibitors, counter-screen for LRH-1 inverse agonist project, cell-based, luminescence, high throughput (AID 651615); details: Gal4-VP16 luciferase reporter cells, at 3.6 µM, stronger effect = higher value

Chain of Nuclear receptor subfamily 5 group A member 2 (Homo sapiens) (O00482 whole entry, looked up): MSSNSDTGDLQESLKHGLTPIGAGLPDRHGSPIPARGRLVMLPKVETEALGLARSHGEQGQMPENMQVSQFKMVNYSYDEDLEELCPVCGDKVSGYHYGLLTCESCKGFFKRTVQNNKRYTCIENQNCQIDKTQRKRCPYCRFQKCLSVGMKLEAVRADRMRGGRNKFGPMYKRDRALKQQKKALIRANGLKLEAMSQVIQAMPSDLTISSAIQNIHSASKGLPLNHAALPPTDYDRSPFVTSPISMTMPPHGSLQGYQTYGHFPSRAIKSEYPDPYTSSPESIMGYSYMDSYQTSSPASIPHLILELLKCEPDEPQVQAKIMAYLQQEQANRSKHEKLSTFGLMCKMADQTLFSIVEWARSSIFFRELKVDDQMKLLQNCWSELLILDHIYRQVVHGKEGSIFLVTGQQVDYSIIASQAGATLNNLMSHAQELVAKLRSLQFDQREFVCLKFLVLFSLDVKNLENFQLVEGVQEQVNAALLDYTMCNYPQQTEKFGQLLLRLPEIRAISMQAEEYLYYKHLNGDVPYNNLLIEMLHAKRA
Chain of Steroidogenic factor 1 (Homo sapiens) (Q13285 whole entry, looked up, the tested form may be a part): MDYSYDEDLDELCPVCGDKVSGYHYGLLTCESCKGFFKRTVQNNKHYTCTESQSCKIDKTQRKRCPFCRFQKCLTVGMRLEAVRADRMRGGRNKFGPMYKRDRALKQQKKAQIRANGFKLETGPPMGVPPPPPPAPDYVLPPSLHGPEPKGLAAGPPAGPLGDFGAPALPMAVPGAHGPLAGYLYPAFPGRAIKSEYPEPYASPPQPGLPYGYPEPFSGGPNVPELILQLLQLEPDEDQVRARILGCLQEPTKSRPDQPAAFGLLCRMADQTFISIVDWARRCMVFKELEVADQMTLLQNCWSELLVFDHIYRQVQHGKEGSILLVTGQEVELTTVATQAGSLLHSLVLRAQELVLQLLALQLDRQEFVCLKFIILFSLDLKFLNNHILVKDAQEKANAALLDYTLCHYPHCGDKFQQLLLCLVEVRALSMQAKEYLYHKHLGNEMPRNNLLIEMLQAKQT

CCCN1Cc2cccc(C(=O)NC(C)c3cccs3)c2C1=O (stereo not drawn)
inhibition [1]: -7.74%
inhibition [2]: 38.5%
inhibition [3]: 27.5%
inhibition [4]: 0.87%

CCCc1nnc(SCC(=O)Nc2ccc(OC)cc2)o1
inhibition [1]: 5.23%
inhibition [2]: 42.6% (active)
inhibition [3]: 45% (active)
inhibition [4]: -8.5%

CCC(=O)Nc1ccc(NC(=O)CSc2nc3c(c(=O)n(C)c(=O)n3C)n2CC)cc1
inhibition [1]: 34.6% (active)
inhibition [2]: 58.8% (active)
inhibition [3]: 58.3% (active)
inhibition [4]: -17.8%

Cc1cc(C)c2nc(-c3cccnc3)cc(C(=O)NC(C)c3cnn(C)c3C)c2c1 (stereo not drawn)
inhibition [1]: 10.3%
inhibition [2]: 57.6% (active)
inhibition [3]: 50.9% (active)
inhibition [4]: -13.5%

O=[N+]([O-])c1ccc(N2CCCCC2)nc1N1CCCCC1
inhibition [1]: -13.2%
inhibition [2]: 54.5% (active)
inhibition [3]: 51.2% (active)
inhibition [4]: 13.4%

Cc1ccc(OCCC(=O)OCC(=O)Nc2ccc(N3CCOCC3)cc2)cc1
inhibition [1]: 16.6%
inhibition [2]: 54.8% (active)
inhibition [3]: 46.6% (active)
inhibition [4]: -7.59%

COc1ccc(O)c(/C=N/Nc2nc(Nc3ccccc3)nc(-n3nc(C)cc3C)n2)c1
inhibition [1]: 21.3%
inhibition [2]: -28.7%
inhibition [3]: -41.8%
inhibition [4]: -35.4%

COc1ccc(NC(=O)CSc2ccc3c(c2)OCCO3)cc1
inhibition [1]: 2.27%
inhibition [2]: 63.5% (active)
inhibition [3]: 56.7% (active)
inhibition [4]: -4.1%

C#Cc1ccc(NC(=O)C2(C)CCN2C(=O)Cc2ccc(C(C)(C)C)cc2)cc1 (stereo not drawn)
inhibition [1]: 4%
inhibition [2]: 48% (active)
inhibition [3]: 39%
inhibition [4]: 43.9% (active)

CCOc1ccc(C(=O)c2cc([N+](=O)[O-])ccc2Cl)cc1
inhibition [1]: 12.6%
inhibition [2]: 42.3% (active)
inhibition [3]: 39.5%
inhibition [4]: -1.79%

O=[N+]([O-])c1ccc(-n2cnc3ccccc32)c([N+](=O)[O-])c1
inhibition [1]: 17.6%
inhibition [2]: 54.7% (active)
inhibition [3]: 62.1% (active)
inhibition [4]: 9.79%

COc1ccc(OCc2nnc3n2N=C(c2ccc(C)cc2)CS3)cc1
inhibition [1]: -0.29%
inhibition [2]: 26.3%
inhibition [3]: 28.9%
inhibition [4]: -1.91%

O=C(NCc1ccco1)c1nn(-c2ccccc2)c(=O)c2ccccc12
inhibition [1]: 19.6%
inhibition [2]: 57% (active)
inhibition [3]: 53.4% (active)
inhibition [4]: -14.1%

COc1ccc(OC)c(C2=NS(=O)(=O)N(C)C(C(=O)Nc3ccc(C(C)=O)cc3)=C2)c1
inhibition [1]: 4.76%
inhibition [2]: 44.8% (active)
inhibition [3]: 45% (active)
inhibition [4]: -9.42%

C#CCSc1nsc(SCC#C)c1C#N
inhibition [1]: 3.79%
inhibition [2]: 53.4% (active)
inhibition [3]: 50.9% (active)
inhibition [4]: -20%

COc1ccccc1Nc1nc(NCCCCO)nc(N2CCCC2)n1
inhibition [1]: 10.5%
inhibition [2]: 30.2%
inhibition [3]: 38.3%
inhibition [4]: 5.34%

CC[n+]1ccc(/C=C/c2ccc(N(C)C)cc2)c2ccccc21
inhibition [1]: 77.7% (active)
inhibition [2]: 110% (active)
inhibition [3]: 94.1% (active)
inhibition [4]: 91.1% (active)

COc1cc2c(OC(C)=O)c3c(c(-c4ccc5c(c4)OCO5)c2cc1OC)C(=O)OC3
inhibition [1]: 55.8% (active)
inhibition [2]: 35.4%
inhibition [3]: 36.2%
inhibition [4]: 34.7% (active)

COCc1cccc(-c2csc(C(C)(O)c3cccc(OC)c3)n2)c1 (stereo not drawn)
inhibition [1]: -0.93%
inhibition [2]: 45.2% (active)
inhibition [3]: 29.1%
inhibition [4]: 11.7%

CCn1c(SCC(=O)Nc2ccc(N3CCOCC3)cc2)nnc1-c1ccco1
inhibition [1]: 3.02%
inhibition [2]: 58% (active)
inhibition [3]: 47.3% (active)
inhibition [4]: 10.2%

c1ccc2c(c1)CC1(CCCC1)n1nnnc1-2
inhibition [1]: 5.24%
inhibition [2]: 52.2% (active)
inhibition [3]: 42.5%
inhibition [4]: -5.69%

O=C(c1ccoc1)N1CCN(c2cc(-c3ccco3)nc3cc(-c4ccccc4)nn23)CC1
inhibition [1]: 46.1% (active)
inhibition [2]: 50.1% (active)
inhibition [3]: 48% (active)
inhibition [4]: 19.7%

CCc1ccc(N2C=C(C(=O)OC)C(c3ccc(OC)cc3)C(C#N)=C2N)cc1 (stereo not drawn)
inhibition [1]: 48.9% (active)
inhibition [2]: 25.1%
inhibition [3]: 45.3% (active)
inhibition [4]: 24.5%

CCCc1cc(=O)oc2cc3occ(C)c3cc12
inhibition [1]: -0.89%
inhibition [2]: 42.1% (active)
inhibition [3]: 37.8%
inhibition [4]: 1.16%

Cc1ccccc1Nc1nc(Cl)c(C=O)s1
inhibition [1]: 2.17%
inhibition [2]: 50.5% (active)
inhibition [3]: 41.7%
inhibition [4]: -5.11%

CCC1CCCCN1C(=O)c1ccc([N+](=O)[O-])o1 (stereo not drawn)
inhibition [1]: 0.98%
inhibition [2]: 47.5% (active)
inhibition [3]: 46.7% (active)
inhibition [4]: 3.65%

Cc1cc(O)c(NC(=O)c2cc([N+](=O)[O-])ccc2Cl)cc1C
inhibition [1]: 35% (active)
inhibition [2]: 53.6% (active)
inhibition [3]: 58.8% (active)
inhibition [4]: -8.66%

COCCn1c(SCC(=O)Nc2ccc(C(C)=O)cc2)nnc1-c1ccco1
inhibition [1]: 14.8%
inhibition [2]: 43.4% (active)
inhibition [3]: 37.4%
inhibition [4]: -1.99%

CCCc1nc2cc(C)c(Br)c(C)n2c1Cc1ccc(OC)cc1C
inhibition [1]: 15.2%
inhibition [2]: 48.3% (active)
inhibition [3]: 45.3% (active)
inhibition [4]: 5.35%

Cc1cc(-n2c(C)cc(C(=O)CSc3ncnc4ccccc34)c2C)no1
inhibition [1]: 8.06%
inhibition [2]: 67.2% (active)
inhibition [3]: 61.3% (active)
inhibition [4]: 36.9% (active)

O=C(c1cc(-c2ccco2)nc2ccccc12)N(Cc1nnc(-c2ccc(Cl)cc2)o1)C1CC1
inhibition [1]: -6.37%
inhibition [2]: -5.73%
inhibition [3]: 2.98%
inhibition [4]: -2.77%

CC(=O)N1CCN(c2ccc(NC(=O)c3ccc([N+](=O)[O-])o3)cc2Cl)CC1
inhibition [1]: 22.9%
inhibition [2]: 60% (active)
inhibition [3]: 65.1% (active)
inhibition [4]: -26.3%
